Where “and” joins values, the source holds several entries; their conditions need not be identical. Equal values may be shown once. The whole screen tested about 5,500 compounds, of which about 2,000 (36%) were called active. Not shown: some 18% with an inconclusive outcome. No stated cut-off is given here; in the data, active means normalized growth mostly below about 0.91 (no sharp cut-off); inconclusive means no clear call, values can overlap the other calls; inactive means mostly above about 0.92. This is one part of the list.
Assay: chemical genetic growth profiling, strain panel (AID 1159580);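 further: tested at 20 µM; growth read once vehicle control cultures reached saturation at 30 °C; 1 = growth at the plate median or of vehicle wells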
Conditions: S. cerevisiae deletion strains, growth OD

Measured: normalized growth

COc1c2occc2cc2ccc(=O)oc12
active: locus YBR009C, strain hhf1, stronger effect = lower value 0.878 | locus YCL011C, strain gbp2, stronger effect = lower value 0.88 | locus YCL016C, strain dcc1, stronger effect = lower value 0.888 | locus YDR195W, strain ref2 1.17 [resistant] | locus YHR142W, strain chs7, stronger effect = lower value 0.856 | locus YJL092W, strain hpr5, stronger effect = lower value 0.917
inactive: locus YAL013W, strain DEP1, stronger effect = lower value 0.992 | locus YAL021C, strain ccr4, stronger effect = lower value 0.966 | locus YAL026C, strain drs2, stronger effect = lower value 0.954 | locus YAL030W, strain snc1, stronger effect = lower value 0.975 | locus YBL061C, strain skt5, stronger effect = lower value 0.973 | locus YBR021W, strain FUR4, stronger effect = lower value 1.08 | locus YBR023C, strain chs3, stronger effect = lower value 0.926 | locus YBR171W, strain sec66, stronger effect = lower value 0.945 | locus YBR229C, strain ROT2, stronger effect = lower value 1.01 | locus YBR231C, strain swc5, stronger effect = lower value 1.03 | locus YBR279W, strain paf1, stronger effect = lower value 0.98 | locus YCL029C, strain bik1, stronger effect = lower value 0.976 | locus YCL061C, strain MRC1, stronger effect = lower value 0.931 | locus YCL069W, strain vba3, stronger effect = lower value 0.96 | locus YCR088W, strain abp1, stronger effect = lower value 0.998 | locus YDL005C, strain med2, stronger effect = lower value 0.987 | locus YDL035C, strain GPR1, stronger effect = lower value 0.956 | locus YDL040C, strain nat1, stronger effect = lower value 0.995 | locus YDL074C, strain BRE1, stronger effect = lower value 0.908 | locus YDL101C, strain DUN1, stronger effect = lower value 0.958 | locus YDL134C, strain PPH21, stronger effect = lower value 0.997 | locus YDL185W, strain tfp1, stronger effect = lower value 0.928 | locus YDL192W, strain arf1, stronger effect = lower value 0.969 | locus YDR001C, strain nth1, stronger effect = lower value 0.983 | locus YDR069C, strain doa4, stronger effect = lower value 0.964 | locus YDR101C, strain arx1, stronger effect = lower value 0.993 | locus YDR137W, strain rgp1, stronger effect = lower value 0.954 | locus YDR150W, strain NUM1, stronger effect = lower value 0.952 | locus YDR159W, strain sac3, stronger effect = lower value 1.02 | locus YDR162C, strain NBP2, stronger effect = lower value 0.931 | locus YDR297W, strain sur2, stronger effect = lower value 0.978 | locus YDR318W, strain mcm21, stronger effect = lower value 0.953 | locus YDR334W, strain swr1, stronger effect = lower value 0.919 | locus YDR335W, strain msn5, stronger effect = lower value 0.982 | locus YDR388W, stronger effect = lower value 0.985 | locus YDR392W, strain spt3, stronger effect = lower value 0.852 | locus YDR502C, strain sam2, stronger effect = lower value 0.957 | locus YEL003W, strain gim4, stronger effect = lower value 0.988 | locus YEL037C, strain rad23, stronger effect = lower value 0.944 | locus YEL061C, strain CIN8 (second series), stronger effect = lower value 0.981 | locus YEL061C, strain CIN8, stronger effect = lower value 0.999 | locus YER015W, strain faa2, stronger effect = lower value 0.965 | locus YER016W, strain bim1, stronger effect = lower value 1 | locus YER110C, stronger effect = lower value 0.948 | locus YER111C, strain swi4, stronger effect = lower value 0.973 | locus YER155C, strain BEM2 (second series), stronger effect = lower value 0.866 | locus YER155C, strain BEM2, stronger effect = lower value 1.03 | locus YER167W, strain BCK2, stronger effect = lower value 0.982 | locus YFR010W, strain ubp6, stronger effect = lower value 0.94 | locus YGL078C, strain dbp3, stronger effect = lower value 0.99 | locus YGL086W, strain mad1, stronger effect = lower value 0.961 | locus YGL167C, strain pmr1, stronger effect = lower value 0.998 | locus YGL173C, strain kem1, stronger effect = lower value 0.973 | locus YGL227W, strain vid30, stronger effect = lower value 0.988 | locus YGL240W, strain doc1, stronger effect = lower value 0.99 | locus YGL248W, strain PDE1, stronger effect = lower value 0.999 | locus YGL253W, strain hxk2, stronger effect = lower value 0.942 | locus YGR078C, strain PAC10, stronger effect = lower value 0.922 | locus YGR135W, strain pre9, stronger effect = lower value 0.935 | locus YGR229C, strain SMI1, stronger effect = lower value 0.948 | locus YGR252W, strain gcn5, stronger effect = lower value 0.817 | locus YHR013C, strain ard1, stronger effect = lower value 0.935 | locus YHR027C, strain rpn1, stronger effect = lower value 0.956 | locus YHR030C, strain SLT2, stronger effect = lower value 0.995 and 1.02 | locus YHR079C, strain IRE1 (second series), stronger effect = lower value 0.992 | locus YHR079C, strain IRE1, stronger effect = lower value 1.03 | locus YHR094C, strain hxt1, stronger effect = lower value 0.988 | locus YHR129C, strain ARP1, stronger effect = lower value 0.996 | locus YHR200W, strain rpn10, stronger effect = lower value 0.928 | locus YIL066C, strain RNR3, stronger effect = lower value 0.933 | locus YIL073C, strain SPO22, stronger effect = lower value 0.865 | locus YIL125W, strain kgd1, stronger effect = lower value 1 | locus YIR030C, strain dcg1, stronger effect = lower value 0.998 | locus YJL095W, strain BCK1 (second series), stronger effect = lower value 0.982 | locus YJL095W, strain BCK1, stronger effect = lower value 0.911 and 1.02 | locus YJL115W, strain asf1, stronger effect = lower value 0.943 | locus YJL129C, strain trk1, stronger effect = lower value 0.987 | locus YJL134W, strain LCB3, stronger effect = lower value 0.985 | locus YJL154C, strain vps35, stronger effect = lower value 0.984 | locus YJL164C, strain tpk1, stronger effect = lower value 0.945 | locus YJL166W, strain qcr8, stronger effect = lower value 0.943 | locus YJL168C, strain set2, stronger effect = lower value 0.985 | locus YJL187C, strain SWE1 (second series), stronger effect = lower value 0.974 | locus YJL187C, strain SWE1, stronger effect = lower value 0.976 | locus YJR043C, strain POL32, stronger effect = lower value 0.953 | locus YJR066W, strain TOR1, stronger effect = lower value 0.969

Reference: PubChem BioAssay AID1159580 (chemical genetic matrix, 2015)
